GPR151 activ = activators of human GPR151 | Q8TDV0 | PathHunter beta-arrestin GPR151 cells, luminescence | activation, % at 11.2 µM | actives 1% (n = 650,000) | AID 1508602; in the data active = activation above about 4.9%
MITF inh = inhibitors of human MITF; O75030; AlphaScreen MITF homodimerization, bead proximity signal; inhibition, % at 2.6 µM; actives 0.91% (n = 650,000); AID 1259374; in the data active = inhibition above about 50%
FBW7 activator = activators of human E3 ligase FBW7; Q969H0; AlphaScreen FBW7–phospho-cyclin E peptide binding, activator screen; normalized activity (activation), % at 26.1 µM; actives 0.13% (n = 650,000); AID 1259310; in the data active = normalized activity above about 1.9%;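 also: purified mutant Fbw7 with reduced substrate affinity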
TEAD-YAP block = TEAD-YAP interaction inhibition | actives 1.4% (n = 640,000) | inhibition, % at 9.12 µM | HEK-TIYL cells, TEAD-Gal4/YAP UAS-luciferase luminescence; in the data active = inhibition above about 32%
GPR151 confirm = confirmation of human GPR151 activators; shares compounds with GPR151 activ; GPR151 PathHunter beta-arrestin cells, luminescence, 90 min; % of EA-reagent control over plate median; activation, % at 11.2 µM; 6,700 tested, under 10 active; AID 1508609;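 active = mean percent activation across replicates above the confirmation screen cutoff of 4.91%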
GPR119 counter = GPR119 activation, counter-screen for GPR151 activators; shares compounds with GPR151 activ; GPR119 PathHunter beta-arrestin cells, luminescence, 90 min; 0 = compound-well median, 100 = enzyme-acceptor control; activation, % at 11.2 µM; actives 0.3% (n = 6,700); AID 1508611;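 active = mean percent activation in the counterscreen above 29.09%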;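 also: counterscreen on off-target GPR119 to flag nonselective hits from the GPR151 activator screen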
Target sequence (Q8TDV5 whole entry, looked up): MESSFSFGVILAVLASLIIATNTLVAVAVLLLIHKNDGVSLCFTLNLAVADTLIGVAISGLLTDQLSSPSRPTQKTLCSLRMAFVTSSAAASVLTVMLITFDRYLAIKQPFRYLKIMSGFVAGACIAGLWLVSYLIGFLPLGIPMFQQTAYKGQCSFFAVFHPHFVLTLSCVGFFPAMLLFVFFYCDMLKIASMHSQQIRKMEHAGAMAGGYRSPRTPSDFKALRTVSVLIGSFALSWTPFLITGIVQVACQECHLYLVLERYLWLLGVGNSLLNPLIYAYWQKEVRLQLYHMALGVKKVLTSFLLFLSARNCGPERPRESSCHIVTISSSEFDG
Each line names hits and unclear results; the compound was inactive in the other large screens (follow-up assays come after a bar, where shown); ! = a repeat was not active. Only some compounds are listed: those with a hit (about 3.4% of all), similar ones and a draw of the others.

Cc1c(NC(=O)c2cc(-c3ccc(Cl)c(Cl)c3)on2)c(=O)n(-c2ccccc2)n1C	GPR151 activ 8.5 | GPR151 confirm inactive | GPR119 counter inactive
COc1ccc(N2CCN(C(=O)C(c3ccccc3)c3ccccc3)CC2)nn1	GPR151 activ 5.7 | GPR151 confirm inactive | GPR119 counter inactive
CN1CCN(CCCOc2cc(Cl)ccc2Cl)CC1	none
CCNC(=O)N1c2ccc(OCC)cc2C(C)=CC1(C)C	none
CC(=O)N(C1=C(N2CCCCCC2)C(=O)c2ccccc2C1=O)C1CCCCC1	none
Cc1ccccc1OCc1n[nH]c(=S)n1C	GPR151 activ 7.2 | GPR151 confirm inactive | GPR119 counter inactive
CCCn1c(C2CC2)nc2ccccc21	GPR151 activ 9.9 | GPR151 confirm inactive | GPR119 counter inactive
O=C(CNC(=O)c1ccco1)NNC(=O)Cn1nnc(-c2ccccc2)n1	none
CC1CCCN(C(=O)C2CCN(Cc3cccc4ccccc34)CC2)C1 (configuration not stated)	none
COC(=O)c1ccc(/C=C/C(=O)c2ccc(F)cc2)cc1	none
C/C=C/C(=O)N(CC)c1ccccc1C	GPR151 activ 6.1! | GPR151 confirm inactive | GPR119 counter inactive
COc1ccc(S(=O)(=O)NC(C)C(=O)Nc2ccccc2)cc1 (configuration not stated)	none
CCCNS(=O)(=O)c1ccc(F)c(C(=O)Nc2ccccc2Cl)c1	none
CCCCn1c(=O)c2c(nc3n(-c4ccc(C(=O)OCC)cc4)c(C)cn23)n(C)c1=O	GPR151 activ 5.6 | GPR151 confirm inactive | GPR119 counter inactive
Cc1cc(N)c2ccccc2[n+]1CCCCCCCCCCCCCC[n+]1c(C)cc(N)c2ccccc21	GPR151 activ 6.6, TEAD-YAP block 84.3 | GPR151 confirm inactive | GPR119 counter inactive
CC(=O)N(C)c1ccccc1NC(=O)CCl	GPR151 activ 8.7 | GPR151 confirm inactive | GPR119 counter inactive
Cn1cc(NC(=O)NCCc2ccsc2)c2ccccc2c1=O	none
O=C(/C=C/c1ccccc1Cl)Nc1ccc2c(c1)C(=O)NC2=O	none
Cc1ccc(-n2nc3c(c2NC(=O)c2ccc(Cl)c([N+](=O)[O-])c2)CS(=O)C3)c(C)c1 (configuration not stated)	none
Cc1cc(C)cc(C(=O)Nc2ccc3c(c2)CCCN3S(C)(=O)=O)c1	GPR151 activ 7.7 | GPR151 confirm inactive | GPR119 counter inactive
Cc1ccccc1-c1nc(CS(=O)(=O)CC(=O)N2CCCCCC2)c(C)o1	none
COc1ccc(/C=C2\SC(=N)N(c3nccs3)C2=O)cc1OC	GPR151 activ 5.7 | GPR151 confirm inactive | GPR119 counter inactive
COCCNCCOc1ccccc1OC	none
CC(C)CCn1c(-c2ccccc2)nc2ccccc21	GPR151 activ 8.6 | GPR151 confirm inactive | GPR119 counter inactive
O=C1COc2cc(-c3c(N4CCCC4)c(=O)c3=O)ccc2N1	none
CCC1CCC2(CC1)SCC(=O)N2c1ccc(F)cc1 (configuration not stated)	GPR151 activ 6.4 | GPR151 confirm inactive | GPR119 counter inactive
CC(C)(C)C1(c2ccccc2)NC(=O)NC1=O (configuration not stated)	none
COc1ccccc1N(CC(N)=O)S(C)(=O)=O	none
CC1CCN(C(=O)Oc2ccccc2)CC1	none
O=C(NCCc1c[nH]c2ccccc12)C(c1ccccc1)N1Cc2ccccc2C1=O (configuration not stated)	GPR151 activ 5.2 | GPR151 confirm inactive | GPR119 counter inactive
COC(=O)CC1(O)c2ccccc2C(=O)N1Cc1ccccc1 (configuration not stated)	none
CN(C)c1c(C(=O)N2CC(=O)Nc3ccccc32)cc([N+](=O)[O-])cc1[N+](=O)[O-]	none
CC(NC(=O)COc1ccccc1Br)c1ccccc1 (configuration not stated)	none
NC(=O)c1cc2c(ccc3ccccc32)oc1=Nc1ccccc1	GPR151 activ 5.2 | GPR151 confirm inactive | GPR119 counter inactive
CCC(=O)N1CCc2cc(S(=O)(=O)CCC(=O)Nc3cc(C)cc(C)c3)ccc21	none
COc1cc(/C=c2\sc3nc(-c4ccncc4)nn3c2=O)ccc1OC(C)=O	GPR151 activ 4.9 | GPR151 confirm inactive | GPR119 counter inactive
COc1ccc(-c2cn3nc(C)c(C)nc3n2)cc1OC	none
COc1ccccc1OC(C)C(=O)Nc1c(C)n(C)n(-c2ccccc2)c1=O (configuration not stated)	GPR151 activ 6.7 | GPR151 confirm inactive | GPR119 counter inactive
C=CCN1C(=O)c2oc3ccccc3c(=O)c2C1c1ccccc1 (configuration not stated)	GPR151 activ 6.4 | GPR151 confirm inactive | GPR119 counter inactive
CCCN1C(=O)CC(c2ccco2)Sc2ccccc21 (configuration not stated)	GPR151 activ 5.3 | GPR151 confirm inactive | GPR119 counter inactive
Cn1cccc1C(=O)OCC(=O)NC(=O)NCc1ccccc1	GPR151 activ 6.2 | GPR151 confirm inactive | GPR119 counter inactive
COc1ccc(OC)c(NC(=O)CCN(C)Cc2ccccc2)c1	GPR151 activ 11 | GPR151 confirm inactive | GPR119 counter inactive
N[C@H](Cc1cccc(F)c1)c1nc2ccc(-c3cn[nH]c3)cc2[nH]1	none
O=C1CCCc2nc(N3CCN(Cc4ccccc4)CC3)ncc21	GPR151 activ 6.9 | GPR151 confirm inactive | GPR119 counter inactive
CC(C(=O)Nc1cccc(C(F)(F)F)c1)N(c1ccc(Cl)cc1)S(C)(=O)=O (configuration not stated)	GPR151 activ 6.8 | GPR151 confirm inactive | GPR119 counter inactive
O=C(O)C(Oc1ccccc1-n1cccc1)c1ccccc1 (configuration not stated)	GPR151 activ 6.4 | GPR151 confirm inactive | GPR119 counter inactive
COc1cccc(COC(=O)c2n[nH]c3ccccc23)c1	GPR151 activ 6.9 | GPR151 confirm inactive | GPR119 counter inactive
Cc1cccc(N2CCN(C(=O)c3ccc(N4CCCC4=O)cc3)CC2C)c1 (configuration not stated)	none
O=C(CCCC(=O)OCC(=O)c1ccc(Cl)c([N+](=O)[O-])c1)Nc1ccccc1Cl	GPR151 activ 5.1 | GPR151 confirm inactive | GPR119 counter inactive
CCOC(=O)N1CCN(C(=O)C2CCN(Cc3cc(OC)ccc3OC)CC2)CC1	none
C/C(=N\NC(=O)c1cccc(Cl)c1)C1CC1	GPR151 activ 8.9 | GPR151 confirm inactive | GPR119 counter inactive
CSc1ccccc1C(=O)NCc1ccc2c(c1)OCO2	none

Screens from PubChem BioAssay.
